{"source": "PubChem BioAssay (NCATS)", "key": {"[1]": {"test": "qHTS Assay for Identifying Gametocytocidal Compounds (AID 743244); note: potency is the fitted concentration of half-maximal effect;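 for max response: actives lower the fluorescent signal which means gametocytes are killed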", "details": "P. falciparum 3D7 stage III-V gametocytes, alamarBlue, 72 h; max response: stronger effect = lower value", "procedure,_shortened": "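Late gametocytes (III–V), P. falciparum 3D7; 72 h drug, then 24 h alamarBlue; resazurin reduction read by fluorescence.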"}, "[2]": {"molecular_target": "T1, Hexokinase-4 (Homo sapiens) + Glucokinase regulatory protein (Homo sapiens) (UniProt P35557+Q14397)", "T1 sequence (P35557 whole entry, looked up)": "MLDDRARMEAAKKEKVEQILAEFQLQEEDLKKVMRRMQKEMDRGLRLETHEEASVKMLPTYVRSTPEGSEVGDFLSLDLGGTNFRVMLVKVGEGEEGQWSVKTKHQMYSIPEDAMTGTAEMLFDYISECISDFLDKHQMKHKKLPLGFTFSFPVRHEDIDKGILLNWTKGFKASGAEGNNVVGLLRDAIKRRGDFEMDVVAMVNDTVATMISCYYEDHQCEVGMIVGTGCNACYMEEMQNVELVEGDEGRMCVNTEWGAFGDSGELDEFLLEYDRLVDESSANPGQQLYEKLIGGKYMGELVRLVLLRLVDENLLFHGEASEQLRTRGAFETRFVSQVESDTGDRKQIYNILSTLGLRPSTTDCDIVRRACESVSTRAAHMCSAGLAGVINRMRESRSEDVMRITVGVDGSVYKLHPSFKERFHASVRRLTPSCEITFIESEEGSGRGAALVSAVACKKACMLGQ", "T1 sequence (Q14397 whole entry, looked up)": "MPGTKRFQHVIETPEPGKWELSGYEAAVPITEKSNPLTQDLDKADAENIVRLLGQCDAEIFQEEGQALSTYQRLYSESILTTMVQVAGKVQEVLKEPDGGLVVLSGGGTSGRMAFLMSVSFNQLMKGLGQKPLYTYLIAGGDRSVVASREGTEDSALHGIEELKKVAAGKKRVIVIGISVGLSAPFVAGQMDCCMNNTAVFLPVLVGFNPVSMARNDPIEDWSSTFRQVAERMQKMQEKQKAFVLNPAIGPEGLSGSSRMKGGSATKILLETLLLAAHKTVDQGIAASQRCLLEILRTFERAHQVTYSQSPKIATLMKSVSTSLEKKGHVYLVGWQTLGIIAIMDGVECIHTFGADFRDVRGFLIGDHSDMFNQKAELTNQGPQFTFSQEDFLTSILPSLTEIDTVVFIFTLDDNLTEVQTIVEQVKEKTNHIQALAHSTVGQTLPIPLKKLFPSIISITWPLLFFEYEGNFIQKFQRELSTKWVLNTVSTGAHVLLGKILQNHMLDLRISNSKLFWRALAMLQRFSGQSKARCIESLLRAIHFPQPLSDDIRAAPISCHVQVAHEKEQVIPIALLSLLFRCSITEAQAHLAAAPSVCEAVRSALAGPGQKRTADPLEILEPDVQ", "test": "qHTS assay for inhibitors of recombinant human GCK-GKRP interaction: Diaphorase-coupled assay (AID 743205)", "procedure,_shortened": "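Inhibitors of the GCK–GKRP complex relieve GKRP suppression of GCK, detected through a G6PDH–diaphorase cascade reducing resazurin. Human GST-GCK and FLAG-GKRP are used at 10 nM with 5 mM glucose and 0.4 mM ATP.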"}, "[3]": {"molecular_target": "T1, Hexokinase-4 (Homo sapiens) + Glucokinase regulatory protein (Homo sapiens)", "test": "qHTS assay for inhibitors of recombinant human GCK-GKRP interaction: ADP-Glo assay (AID 743206)", "procedure,_shortened": "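GST-GCK and FLAG-GKRP (15 nM each in the dispensed mix, with 2 uM S6P) react with 0.4 mM ATP and 5 mM glucose (final) in Hepes pH 7.6 for 60 min at room temperature. ADP is measured by ADP-Glo luminescence.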"}, "[4]": {"molecular_target": "T1, Hexokinase-4 (Homo sapiens) + Glucokinase regulatory protein (Homo sapiens)", "test": "qHTS assay for inhibitors of recombinant human GCK-GKRP interaction: HTRF assay (AID 743207)", "procedure,_shortened": "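Steps: dispense GCK–GKRP complex (5 nM each, GST- and FLAG-tagged) with 2 uM S6P; pin in compounds; add XL665/Eu-cryptate-labelled antibodies; incubate 60 min at room temperature; read time-resolved FRET at 665 and 615 nm.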"}, "[5]": {"test": "qHTS profiling for inhibitors of Plasmodium falciparum (3D7) proliferation (AID 743322; call rule not given here;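 note: infected erythrocytes exposed to compound for 72 h before lysis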)", "details": "P. falciparum 3D7 proliferation; at 28.7 µM (top of the series) unless noted", "procedure,_shortened": "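Erythrocytes infected with P. falciparum (0.3% parasitemia, 2.5% hematocrit) incubated with compounds 72 h at 37 C, 5% CO2. Lysis with saponin/Triton buffer containing SYBR Green I, overnight at room temperature in the dark; DNA fluorescence (485/535 nm) normalised to 0.29 uM artemisinin and DMSO.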"}, "[6]": {"test": "qHTS profiling for inhibitors of Plasmodium falciparum (DD2) proliferation (AID 743323; call rule not given here)", "details": "lower = more inhibition; at 28.7 µM (top of the series) unless noted", "procedure,_shortened": "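1536-well qHTS; infected RBCs 0.3% parasitemia/2.5% Hct final; cpd 72 h 37 C 5% CO2; lysis buffer + SYBR Green I, o/n RT dark; FI 485/535; norm. to 0.29 uM artemisinin and DMSO, plate-stack corrected.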"}, "[7]": {"test": "qHTS profiling for inhibitors of Plasmodium falciparum (HB3) proliferation (AID 743324)", "details": "Plasmodium falciparum HB3 blood-stage proliferation; at 28.7 µM (top of the series) unless noted", "procedure,_shortened": "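P. falciparum HB3 grown in erythrocytes (0.3% parasitemia, 2.5% hematocrit final) with compound for 72 h at 37 C, 5% CO2. Parasite DNA detected by SYBR Green after saponin/triton lysis overnight; normalized to 0.29 uM artemisinin and DMSO.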"}, "[8]": {"test": "qHTS profiling of the MIPE4 collection as inhibitors of Plasmodium falciparum (3D7) proliferation (AID 743344; call rule not given here)", "details": "P. falciparum 3D7 in erythrocytes, SYBR Green DNA fluorescence, 72 h; at 28.5 µM (top of the series) unless noted", "description": "Plasmodium falciparum is a virulent malarial parasite that kills 1-2 million people worldwide each year. Transmitted by mosquitoes, the sporozoite form of the parasite enters the blood stream to infect hepatocytes, where they become merozoites that infect red blood cells (erythrocytes). Within erythrocytes, merozoites begin a […] cycle of growth and division, after which the parasite is released to infect new red blood cells. Gametocytes, which form within erythrocytes as well, circulate in the bloodstream and are ingested by the mosquito, thereby completing the life cycle. To profile malarial isolates for differential chemical responses and to identify inhibitors of malarial growth, an assay that measures P. falciparum growth and replication within erythrocytes was employed. This assay uses a DNA binding fluorescent dye (SYBR Green) to detect parasite DNA following cell lysis. Because mature erythrocytes lack DNA, only Plasmodium-derived DNA is detected.\nThe SYBR Green viability assay was adapted from a method described previously (Plouffe et al., 2008). For screening 3 ul culture medium was dispensed into 1536 well black clear bottom plates (Aurora Biotechnologies) using a Multidrop Combi (Thermo Fisher Scientific Inc.), 23 nL compounds in DMSO were added by a pin tool (Kalypsys), and 5 ul of erythrocytes infected with P. falciparum (0.3% parasitemia, 2.5% hematocrit final concentration) were added. The plates were incubated at 37 C in a humidified incubator in 5% CO2 for 72 h, and 2 ul lysis buffer (20 mM Tris HCl, 10 mM EDTA, 0.16% saponin, 1.6% triton X, 10X SYBR Green I supplied as 10,000X […] by Invitrogen) was added to each well. The plates were mixed for 25 sec with gentle shaking and incubated overnight at room temperature in the dark. The following morning, fluorescence intensity at 485(14) nm excitation and 535(25) nm emission wavelengths was measured on an EnVision (Perkin Elmer) plate reader. Plate reads were normalized relative to the control inhibitor (0.29 uM artemisinin) and vehicle (DMSO) wells present on each plate and then corrected by an algorithm using vehicle-only control plates at the beginning and end of the compound plate stack."}}, "note": "Where “and” joins values, the source holds several entries; their conditions need not be identical. Identical values can stand only once. Records with an inconclusive call do not appear. Where a call stands in place of a potency, no number is given. Calls of active or inactive are those of the source. Unless noted, calls come from the whole dose curve; as a rule, active = well fitted curve in the direction sought with a large enough effect; inconclusive = small, poorly fitted or top-dose-only effect, or another doubt; inactive = no such curve, though single readings can be large; an effect the other way counts as inactive or inconclusive."}
{"compound": "CC(=O)OCC(=O)[C@@]1(OC(C)=O)[C@@H](C)C[C@H]2[C@@H]3C[C@H](F)C4=CC(=O)C=C[C@]4(C)[C@@]3(F)[C@@H](O)C[C@@]21C", "values": [{"measurement": "max response", "setting": "[1]", "value": "29% (inactive)"}]}
{"compound": "NC(=O)C(=O)N/N=C/c1ccc([N+](=O)[O-])o1", "values": [{"measurement": "Potency", "setting": "[1]", "value": "17.8 µM (active)"}]}
{"compound": "COc1cc2c(cc1O)CC[C@@H]1[C@@H]2CC[C@]2(C)[C@@H](O)CC[C@@H]12", "values": [{"measurement": "outcome", "setting": "[2]", "value": "inactive"}, {"measurement": "outcome", "setting": "[3]", "value": "inactive"}, {"measurement": "outcome", "setting": "[4]", "value": "inactive"}, {"measurement": "max response", "setting": "[1]", "value": "-20.1% (inactive) and 26.1% (inactive)"}, {"measurement": "remaining parasite growth % (stronger effect = lower value)", "setting": "[5]", "value": "90.1% and 79.2%"}, {"measurement": "activity, percent of control", "setting": "[6]", "value": "93.6% and 83.5%"}, {"measurement": "remaining proliferation (% of control), lower = more inhibition", "setting": "[7]", "value": "93.9% and 38.4%"}, {"measurement": "parasite growth, % of DMSO control", "setting": "[8]", "value": 83.5, "unit": "%"}]}
{"compound": "CNCCC(Oc1ccccc1C)c1ccccc1", "note": "(stereo not drawn)", "values": [{"measurement": "outcome", "setting": "[2]", "value": "inactive"}, {"measurement": "outcome", "setting": "[3]", "value": "inactive"}, {"measurement": "outcome", "setting": "[4]", "value": "inactive"}, {"measurement": "max response", "setting": "[1]", "value": "9.68% (inactive)"}]}
{"compound": "CCN(CCCc1ccccc1)CCCc1ccccc1", "values": [{"measurement": "max response", "setting": "[1]", "value": "0.141% (inactive)"}]}
{"compound": "CC(C)COC(=O)OCN1C(=O)CN(CCN2CC(=O)N(COC(=O)OCC(C)C)C(=O)C2)CC1=O", "values": [{"measurement": "outcome", "setting": "[2]", "value": "inactive"}, {"measurement": "outcome", "setting": "[3]", "value": "inactive"}, {"measurement": "outcome", "setting": "[4]", "value": "inactive"}, {"measurement": "max response", "setting": "[1]", "value": "5.95% (inactive) and 28.2% (inactive)"}]}
{"compound": "COC(=O)[C@H]1[C@H]2C[C@H]3c4[nH]c5ccccc5c4CCN3C[C@H]2CC[C@@H]1O", "values": [{"measurement": "outcome", "setting": "[2]", "value": "inactive"}, {"measurement": "outcome", "setting": "[3]", "value": "inactive"}, {"measurement": "outcome", "setting": "[4]", "value": "inactive"}, {"measurement": "max response", "setting": "[1]", "value": "13.2% (inactive) and 17.2% (inactive)"}]}
{"compound": "CC(CCc1ccccc1)NCC(O)c1ccc(O)c(C(N)=O)c1", "note": "(stereo not drawn)", "values": [{"measurement": "outcome", "setting": "[2]", "value": "inactive"}, {"measurement": "outcome", "setting": "[3]", "value": "inactive"}, {"measurement": "outcome", "setting": "[4]", "value": "inactive"}, {"measurement": "max response", "setting": "[1]", "value": "16.8% (inactive)"}]}
{"compound": "CC(=O)O[C@H]1C[C@@H]2CC[C@@H]3[C@H](CC[C@@]4(C)[C@H]3C[C@H]([N+]3(C)CCCCC3)[C@@H]4OC(C)=O)[C@@]2(C)C[C@@H]1[N+]1(C)CCCCC1", "values": [{"measurement": "outcome", "setting": "[2]", "value": "inactive"}, {"measurement": "outcome", "setting": "[3]", "value": "inactive"}, {"measurement": "outcome", "setting": "[4]", "value": "inactive"}, {"measurement": "max response", "setting": "[1]", "value": "-9.72% (inactive) and 10.5% (inactive)"}]}
{"compound": "CC1(C)CCC(NC(=O)[C@@H](N)CCC(=O)O)CC1", "values": [{"measurement": "outcome", "setting": "[2]", "value": "inactive"}, {"measurement": "outcome", "setting": "[3]", "value": "inactive"}, {"measurement": "outcome", "setting": "[4]", "value": "inactive"}, {"measurement": "max response", "setting": "[1]", "value": "-7.5% (inactive) and 17.9% (inactive)"}]}
{"compound": "CC(C)C[C@H]1C(=O)N2CCC[C@H]2[C@]2(O)O[C@](NC(=O)[C@@H]3C=C4c5cccc6[nH]c(Br)c(c56)C[C@H]4N(C)C3)(C(C)C)C(=O)N12", "values": [{"measurement": "outcome", "setting": "[2]", "value": "inactive"}, {"measurement": "outcome", "setting": "[3]", "value": "inactive"}, {"measurement": "outcome", "setting": "[4]", "value": "inactive"}]}
{"compound": "CC(=O)OCC(=O)NCCCOc1cccc(CN2CCCCC2)c1", "values": [{"measurement": "max response", "setting": "[1]", "value": "8.95% (inactive) and 5.62% (inactive)"}]}
{"compound": "C[C@@H]1C(=O)NC2=Nc3cccc(Cl)c3CN21", "values": [{"measurement": "outcome", "setting": "[2]", "value": "inactive"}, {"measurement": "outcome", "setting": "[3]", "value": "inactive"}, {"measurement": "outcome", "setting": "[4]", "value": "inactive"}, {"measurement": "max response", "setting": "[1]", "value": "-15.6% (inactive) and 9.95% (inactive)"}]}
